Experimental data reported in PubChem BioAssay (NCI).
The panel holds about 79,000 compounds, 15% with a hit somewhere; the sample as a whole holds those more often. The source made the active and inactive calls. Cut-off read from the data, not from the text of the source: active = growth inhibition above about 70%; inactive = the rest.

How the values were obtained:
[1] = NCI Yeast Anticancer Drug Screen. Data for the rad52 strain (AID 147);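 note: 0% = growth of vehicle-treated control cultures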; details: S. cerevisiae rad52 mutant growth inhibition, stronger effect = higher value
Method in brief: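 Genetically altered yeast (DNA damage repair defect) treated with compound; inhibition calculated relative to vehicle.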

[2] = NCI Yeast Anticancer Drug Screen. Data for the wt1 strain (AID 149);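 note: 0% = growth of vehicle-treated wt1 cultures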; details: S. cerevisiae wt1 strain (SPY 50644) growth inhibition, stronger effect = higher value
Method in brief: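 Each compound is tested on wt1 yeast and the loss of growth versus vehicle gives the inhibition value.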

[3] = NCI Yeast Anticancer Drug Screen. Data for the rad50EPP+ strain (AID 151);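 note: 0% = growth of vehicle-treated control cultures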; details: S. cerevisiae rad50 mutant strain, stronger effect = higher value
Method in brief: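 Strain rad50EPP+; compound exposure; % growth inhibition vs vehicle.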

[4] = NCI Yeast Anticancer Drug Screen. Data for the rad50 strain (AID 155);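 note: 0% = growth of vehicle-only cultures of the same strain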; details: S. cerevisiae rad50 strain growth inhibition, stronger effect = higher value
Method in brief: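 Vehicle-treated cultures provide the reference for the growth inhibition reported for compound-exposed, repair-deficient yeast.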

[5] = NCI Yeast Anticancer Drug Screen. Data for the mec2-1 strain (AID 157); details: S. cerevisiae mec2-1 strain, stronger effect = higher value
Method in brief: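 Cells of the genetically defined mec2-1 yeast strain are incubated with test compound. Inhibition of growth is calculated against vehicle-treated controls.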

[6] = NCI Yeast Anticancer Drug Screen. Data for the rad14 strain (AID 159);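 note: 0% = growth of vehicle-treated control cultures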; details: S. cerevisiae rad14 strain growth inhibition, stronger effect = higher value
Method in brief: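 Inhibition of growth is reported for a repair-deficient yeast mutant following compound treatment, calculated relative to cultures that received vehicle.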

[7] = NCI Yeast Anticancer Drug Screen. Data for the sgs1 mgt1 strain (AID 161);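 note: 0% = growth of cultures given vehicle only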; details: S. cerevisiae sgs1 mgt1 strain, stronger effect = higher value
Method in brief: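 Genetically altered yeast, compound exposure, growth inhibition relative to vehicle.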

[8] = NCI Yeast Anticancer Drug Screen. Data for the bub3 strain (AID 167); details: S. cerevisiae bub3 mutant strain, stronger effect = higher value
Method in brief: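 Mutant yeast screening strain plus compound; vehicle-treated cultures serve as the 0% inhibition reference.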

[9] = NCI Yeast Anticancer Drug Screen. Data for the wt2 strain (AID 169); details: S. cerevisiae wt2 strain growth inhibition, stronger effect = higher value
Method in brief: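 Steps: yeast strain treated with compound; growth recorded; inhibition calculated relative to cultures given vehicle alone.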

[10] = NCI Yeast Anticancer Drug Screen. Data for the sgs1 strain (AID 173);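 note: 0% = growth of vehicle-only control cultures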; details: S. cerevisiae sgs1 mutant, stronger effect = higher value
Method in brief: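 Inhibition of yeast growth served as the measure. The mutant strain was treated with each compound, and growth was normalised to cultures receiving vehicle alone.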

[11] = NCI Yeast Anticancer Drug Screen. Data for the mlh1 rad18 strain (AID 175); details: S. cerevisiae mlh1 rad18 strain growth inhibition, stronger effect = higher value
Method in brief: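 Compound-treated yeast growth, normalised to vehicle controls. Strain bears defined DNA repair mutations.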

[12] = NCI Yeast Anticancer Drug Screen. Data for the rad18 strain (AID 177); details: S. cerevisiae rad18 mutant growth inhibition, stronger effect = higher value
Method in brief: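 Inhibition values reflect reduced yeast growth compared with vehicle-treated controls, using a strain engineered with a DNA damage repair defect.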

[13] = NCI Yeast Anticancer Drug Screen. Data for the CLN2oe strain (AID 163);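 note: 0% = growth of vehicle-only control cultures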; details: S. cerevisiae CLN2oe strain, stronger effect = higher value
Method in brief: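 Strain altered in cell-cycle control, incubated with compound; growth compared to solvent-treated controls.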

[14] = NCI Yeast Anticancer Drug Screen. Data for the cln2 rad14 strain (AID 165);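 note: 0% = growth equal to vehicle treated cultures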; details: S. cerevisiae cln2 rad14 strain, stronger effect = higher value
Method in brief: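 The screen exposed genetically defined yeast (cln2 rad14) to test compounds and scored growth inhibition relative to vehicle-treated controls.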

[15] = NCI Yeast Anticancer Drug Screen. Data for the mlh1 strain (AID 171);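 note: 0% = growth of vehicle-treated control cultures of the same strain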; details: S. cerevisiae mlh1 strain growth inhibition, stronger effect = higher value
Method in brief: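 Yeast screen: mutant strain plus compound, growth scored against vehicle control wells.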

[16] = at 5.0 µM (retest, dose inferred, filed as 0.5)
[17] = at 50.0 µM (retest, dose inferred, filed as 5.0)

Measured: growth inhibition

CC(=O)CC(=O)/C=C/c1cccs1
active: [1]; at 100.0 µM 86% | [3]; at 33.0 µM 89% | [3]; at 100.0 µM 92% | [4]; [16] 97% | [4]; at 33.0 µM 76% | [4]; [17] 100% | [4]; at 100.0 µM 92% | [5]; [16] 94% | [5]; [17] 99% | [5]; at 100.0 µM 77% | [6]; at 100.0 µM 89% | [8]; at 100.0 µM 90% | [9]; at 100.0 µM 84% | [10]; at 100.0 µM 93% | [11]; [16] 100% | [11]; [17] 100% | [12]; at 100.0 µM 88%
inactive: [1]; at 1.2 µM -15% | [1]; at 3.7 µM -8% | [1]; at 11.0 µM 6% | [1]; at 33.0 µM 26% | [2]; at 1.2 µM -25% | [2]; at 3.7 µM -23% | [2]; at 11.0 µM -22% | [2]; at 33.0 µM -19% | [2]; at 100.0 µM 59% | [3]; at 1.2 µM 7% | [3]; at 3.7 µM 0% | [3]; at 11.0 µM 33% | [4]; at 1.2 µM -3% | [4]; at 3.7 µM -5% | [4]; at 11.0 µM 18% | [4]; at 50.0 µM 68.7% | [5]; at 1.2 µM -36% | [5]; at 3.7 µM -38% | [5]; at 11.0 µM -21% | [5]; at 33.0 µM 10% | [5]; at 50.0 µM 50% | [6]; at 1.2 µM -12% | [6]; at 3.7 µM -9% | [6]; at 11.0 µM 6% | [6]; at 33.0 µM 8% | [7]; [16] -16% | [7]; [17] 44% | [7]; at 50.0 µM 51.2% | [8]; at 1.2 µM 2% | [8]; at 3.7 µM -10% | [8]; [16] -1% | [8]; at 11.0 µM -27% | [8]; at 33.0 µM 21% | [8]; [17] 53% | [8]; at 50.0 µM 19% | [9]; at 1.2 µM -17% | [9]; at 3.7 µM -17% | [9]; at 11.0 µM -9% | [9]; at 33.0 µM -10% | [10]; at 1.2 µM -18% | [10]; at 3.7 µM -8% | [10]; at 11.0 µM 26% | [10]; at 33.0 µM 30% | [11]; at 50.0 µM 64.8% | [12]; at 1.2 µM -20% | [12]; at 3.7 µM -26% | [12]; at 11.0 µM 12% | [12]; at 33.0 µM 20%

O=C1NC(c2c(Cl)cccc2Cl)Nc2ccccc21 (stereo not given)
active: [1]; at 33.0 µM 75% | [1]; at 100.0 µM 95% | [2]; at 100.0 µM 91% | [4]; [16] 86% | [4]; at 33.0 µM 72% | [4]; [17] 100% | [4]; at 50.0 µM 83.7% | [4]; at 100.0 µM 91% | [5]; [16] 92% | [5]; [17] 100% | [5]; at 50.0 µM 83.7% | [5]; at 100.0 µM 94% | [6]; at 100.0 µM 89% | [7]; [17] 87% | [13]; at 100.0 µM 93% | [14]; [17] 90% | [8]; at 33.0 µM 78% | [8]; [17] 87% | [8]; at 100.0 µM 94% | [9]; at 100.0 µM 89% | [15]; at 100.0 µM 87% | [10]; at 100.0 µM 88% | [11]; [16] 71% | [11]; [17] 100% | [11]; at 50.0 µM 84.5% | [12]; at 33.0 µM 74% | [12]; at 100.0 µM 93%
inactive: [1]; at 1.2 µM 9% | [1]; at 3.7 µM 9% | [1]; at 11.0 µM 12% | [2]; at 1.2 µM -25% | [2]; at 3.7 µM -26% | [2]; at 11.0 µM -22% | [2]; at 33.0 µM 52% | [3]; at 1.2 µM -12% | [3]; at 3.7 µM -21% | [3]; at 11.0 µM -18% | [3]; at 33.0 µM -14% | [3]; at 100.0 µM 6% | [4]; at 1.2 µM 12% | [4]; at 3.7 µM 4% | [4]; at 11.0 µM 10% | [5]; at 1.2 µM -1% | [5]; at 3.7 µM -9% | [5]; at 11.0 µM -9% | [5]; at 33.0 µM 63% | [6]; at 1.2 µM -44% | [6]; at 3.7 µM -32% | [6]; at 11.0 µM -28% | [6]; at 33.0 µM 58% | [7]; [16] -3% | [13]; at 1.2 µM 14% | [13]; at 3.7 µM 2% | [13]; at 11.0 µM -7% | [13]; at 33.0 µM 54% | [14]; [16] 12% | [8]; at 1.2 µM 4% | [8]; at 3.7 µM 15% | [8]; [16] -1% | [8]; at 11.0 µM 16% | [9]; at 1.2 µM -28% | [9]; at 3.7 µM -32% | [9]; at 11.0 µM -26% | [9]; at 33.0 µM 39% | [15]; at 1.2 µM -35% | [15]; at 3.7 µM -29% | [15]; at 11.0 µM -40% | [15]; at 33.0 µM 35% | [10]; at 1.2 µM -27% | [10]; at 3.7 µM -33% | [10]; at 11.0 µM -25% | [10]; at 33.0 µM 41% | [12]; at 1.2 µM 0% | [12]; at 3.7 µM -2% | [12]; at 11.0 µM 0%
